The results in this text go back to PubChem BioAssay (EPA / NIEHS).

The structures appear in SMILES notation. The source made the active and inactive calls. The calls were made as follows: active = hit-call score of the fitted dose curve at least 0.9, where 1 is the maximum; inactive = score below 0.9.

What is called AC50 is the concentration at which the activity in the assay is half-maximal.

The nature of this test: APR_HepG2_StressKinase_72hr: Apredica 72-hour HepG2 Assay for Stress Kinase (AID 2282921). Conditions: HepG2 stress kinase (phospho-c-Jun) imaging, actives raise or lower the signal. The procedure: APR_HepG2_72hr is a cell-based, multiplexed-readout assay that uses HepG2, a human liver cell line, with measurements taken at 72 hours after chemical dosing in a 384-well plate.APR_HepG2_StressKinase_72hr is one of 10 assay component(s) measured or calculated from the APR_HepG2_72hr assay. It is designed to make measurements of enzyme activity, a form of enzyme reporter, as detected with fluorescence intensity signals by HCS Fluorescent Imaging technology.Data from the assay component APR_HepG2_StressKinase_72hr was analyzed into 1 assay endpoint. This assay endpoint, APR_HepG2_StressKinase_72hr, was analyzed with bidirectional fitting relative to DMSO as the negative control and baseline of activity. Using a type of enzyme reporter, measures of protein for gain or loss-of-signal activity can be used to understand the signaling at the pathway-level as they relate to the gene . Furthermore, this assay endpoint can be referred to as a primary readout, because this assay has produced multiple assay endpoints where this one serves a signaling function. To generalize the intended target to other relatable targets, this assay endpoint is annotated to the cell cycle intended target family, where the subfamily is stress response.
Cells were treated with dimethyl sulfoxide (DMSO) as a solvent control at a final concentration of 0.5% v/v or with compounds in DMSO with a resulting final DMSO concentration of 0.5% v/v. Compound treatment was done at concentrations of 0.39, 0.78, 1.56, 3.12, 6.24, 12.5, 25, 50, 100, and 200 uM in duplicate on each plate. Cells were treated with compounds for 1, 24, or 72 hr. Carbonyl […] m-chloro-phenylhydrazone (CCCP) and taxol were used as positive controls for mitochondrial function and cytoskeletal stability, respectively; DMSO served as the negative control for this experiment. Cells were fixed by the direct addition of 50 uL formaldehyde in Hank's Balanced Salt Solution (HBSS) to a final concentration of 3.7%. After incubation in the fixation medium for 30 min at room temperature (293-298 K), cells were rinsed twice with HBSS and treated with cell permeabilization buffer (16 uL of 0.5% Triton X-100) for 10 min at room temperature (293-298 K) before labeling. For mitochondrial membrane potential and mitochondrial measurements, pre-fixed cells were incubated with 50 uL of MitoTracker Red CMXRos (Invitrogen) at a concentration of 250 nM for 30 min before fixation. In the remaining cases, post-fixed cells were labeled by incubation with a multiplexed mixture of primary antibodies in HBSS for 60 min at room temperature (293-298 K) to detect immunoreactivity of c-Jun (1:500), phospho-histone H3 (1:100), phospho-histone H2A.x (1:200), p53 (1:400), alpha-tubulin (1:200) and Hoechst 33342 (2 ug/mL). Cells were labeled for multiplexed imaging on two separate plates: a) Hoechst 33342, MitoTracker Red, phospho-histone H3, and alpha-tubulin, and b) Hoechst 33342, phospho-histone H2A.x, and c-Jun. A final rinse with HBSS (50 uL) was performed before analysis. The primary and secondary antibodies for the proteins were phospho-histone H3 (rabbit anti-phospho-histone H3 and FITC-donkey anti-rabbit IgG), phospho-histone H2A.x (mouse anti-phospho-histone H2A.x and FITC-donkey anti-mouse IgG), c-Jun (rabbit anti-phospho-c-Jun and Cy3-donkey anti-rabbit IgG), p53 (sheep anti-p53 and Cy5-donkey anti-sheep IgG), alpha-tubulin (mouse anti-alpha-tubulin and Cy5-donkey anti-mouse IgG). These antibodies are available as the CellCiphr HepG2 assay kit (Millipore).Digital images of each well were captured using a Cellomics ArrayScan VTI (Thermo Scientific Cellomics) (0.8 NA objective, 0.63x optical coupler, and XF-93 filter set) at 20x magnification. The images were acquired using the autofocus feature of the ArrayScan instrument, which entails the following steps. First, the camera focuses on channel 1 (Hoechst 33342), where nuclei are identified. Second, a Z offset of 1 um is used for capturing mitochondria (MitoTracker Red). […]
With `CN(C)CCCN1c2ccccc2Sc2ccc(Cl)cc21`, the AC50 was 107 µM (active).

As for `CC(=O)OC1CC(C)OC(C)O1` (stereo not given), the outcome was inactive. The same measure, in the same setting: then `CCCCCCCCCCCCCCOS(=O)(=O)O`, with “inactive”; and `NC1CCCCC1`, with “inactive”. Still for that read-out and setting: then `O=C(O)CN(CC(=O)O)CC(=O)O`, with “inactive”. Regarding `Cc1ccc(-c2cc(C(F)(F)F)nn2-c2ccc(S(N)(=O)=O)cc2)cc1`, the half-maximal activity concentration (AC50) is 111 µM (active).

Turning to `COC(=O)CCC(=O)OC`, the outcome was inactive. Same read-out and setting: then `CSc1ccc(Oc2ccc(S(N)(=O)=O)cc2CN(C)C)cc1C`, with “inactive”. The same measure, in the same setting: then `CC(C)COC(=O)CCCCC(=O)OCC(C)C`, with “inactive”. Regarding `C=CCCCCCCCCCCCC`, the AC50 was 98.5 µM (active). On to `CC(=O)S[C@H](C(=O)N[C@H]1Cc2ccccc2[C@H]2CCC[C@@H](C(=O)O)N2C1=O)C(C)C`, for which the compound was called inactive.

As for `CC(=O)CC(c1ccccc1)c1c(O)c2ccccc2oc1=O` (stereo not given), the compound was called inactive. Same read-out and setting: then `Nc1nc(Cl)nc2c1ncn2[C@H]1C[C@H](O)[C@@H](CO)O1`, with “inactive”; and `CCCCCCCCCCCCCCCCO`, with “inactive”. Same read-out and setting: then `CC(COCC(C)OC(=O)c1ccccc1)OC(=O)c1ccccc1` (stereo not given), with “inactive”; and `Cc1occc(=O)c1O`, with “inactive”; and `CC(C)(C)c1ccccc1`, with “inactive”. With `Oc1ccccc1O`, the compound was classed as inactive.

With `CCc1cc(C2=C(C(=O)O)N(c3ccccc3C(F)(F)F)S(=O)(=O)c3ccccc32)cc2c1OCO2`, the outcome was inactive. Same read-out and setting: the entry for `CO[C@@H]1COCC[C@@H]1N[C@@H]1CC[C@@](C(=O)N2CCc3ncc(C(F)(F)F)cc3C2)(C(C)C)C1` is “inactive”; for `CS(=O)(=O)c1ccc([C@@H](C[C@H]2CCC(=O)C2)C(=O)Nc2cnccn2)cc1Cl` it is “inactive”.

As to `CC(C)c1cccc(C(C)C)c1NC(=O)NS(=O)(=O)c1cc(C(C)(C)O)co1`, the call was inactive. Consider `Cc1c(C)c2c(c(C)c1O)CCC(C)(COc1ccc(CC3SC(=O)NC3=O)cc1)O2` (stereo not given), for which the AC50 is 78.4 µM (active). With `CC(C)c1cccc(C(C)C)c1`, the compound was called inactive. On to `O=C1OC(c2ccc(O)cc2)(c2ccc(O)cc2)c2ccccc21`, for which the half-maximal activity concentration (AC50) was 40 µM (active).

`C=CCc1ccc(OC)c(OC)c1`: the call was inactive. On the same count and under the same terms, then `CC1=C(C)S(=O)(=O)CCS1(=O)=O`, with “inactive”. Regarding `Cc1cn([C@H]2C=C[C@@H](CO)O2)c(=O)[nH]c1=O`, the outcome was inactive. Consider `NC=O`, for which the compound was called inactive. On the same count and under the same terms, the entry for `C/C=C/C=C/C(=O)O` is “inactive”; for `CCC(C)N(C)C(=O)c1cc2ccccc2c(-c2ccccc2Cl)n1` (stereo not given) it is “inactive”.

Turning to `O=C1CCCCC1`, the compound was called inactive. Still for that read-out and setting: then `O=C(Oc1ccccc1)c1cccc(C(=O)Oc2ccccc2)c1`, with “inactive”; and `c1ccc2occc2c1`, with “inactive”. Still for that read-out and setting: then `CC(C)OC(=O)C(C)(C)Oc1ccc(C(=O)c2ccc(Cl)cc2)cc1`, with “inactive”. Still for that read-out and setting: then `N[C@@H](Cc1c[nH]c2ccccc12)C(=O)O`, with “inactive”; and `OCC(CO)n1cnc(-c2ccc(F)cc2)c1-c1ccnc(Oc2ccccc2)n1`, with “inactive”. Turning to `CN(C)C(=O)NC1(c2ccccc2)CCN(CCC[C@]2(c3ccc(Cl)c(Cl)c3)CCCN(C(=O)c3ccccc3)C2)CC1`, the AC50 was 25 µM (active). Regarding `COC(=O)[C@H]1[C@H]2C[C@@H]3c4[nH]c5cc(OC)ccc5c4CCN3C[C@H]2C[C@@H](OC(=O)c2cc(OC)c(OC)c(OC)c2)[C@@H]1OC`, the outcome was inactive. The same measure, in the same setting: then `O=Cc1ccccc1C=O`, with “inactive”.
